In PubChem BioAssay (EPA / NIEHS):
Several values for one entry are separate records, joined by “and”; a condition that tells them apart may be missing. Equal entries are not always repeated. Records with an inconclusive call do not appear. Where a structure was tested more than once in an assay, its records may differ in their call. Activity calls are given as the source filed them. How the source made its calls: active means hit-call score of the fitted dose curve at least 0.9, where 1 is the maximum; inconclusive means response in the unintended direction; inactive means score below 0.9.

The compounds below were run against Collagenase 3 (Homo sapiens) (UniProt P45452) (assay: NVS_ENZ_hMMP13: NovaScreen (NVS) Enzymatic Assay for human Matrix Metalloproteinase-13 (MMP13) (AID 2283182)).
Experimental: NVS_ENZ_hMMP13 is a biochemical, single-readout assay that uses extracted gene-proteins in a cell-free assay. Measurements were taken 1 hour after chemical dosing in a 96-well plate.NVS_ENZ_hMMP13 is one of one assay component(s) measured or calculated from the NVS_ENZ_hMMP13 assay. It is designed to make measurements of enzyme activity, a form of enzyme reporter, as detected with fluorescence intensity signals by Fluorescence technology.Data from the assay component NVS_ENZ_hMMP13 was analyzed into 1 assay endpoint. This assay endpoint, NVS_ENZ_hMMP13, was analyzed in the positive analysis fitting direction relative to DMSO as the negative control and baseline of activity. Using a type of enzyme reporter, loss-of-signal activity can be used to understand changes in the enzymatic activity as they relate to the gene MMP13. Furthermore, this assay endpoint can be referred to as a primary readout, because this assay has produced multiple assay endpoints where this one serves a enzymatic activity function. To generalize the intended target to other relatable targets, this assay endpoint is annotated to the protease intended target family, where the subfamily is matrix metalloproteinase.
Binding assays used specific radioligands (tritiated, iodinated) with non-radioactive competitive displacement ligands in agonist or antagonist protocols (as indicated) and various reference compounds and inhibitors to titrate specific binding to receptors and transporters. Most enzyme assays (CYPs, kinases, phosphatases, proteases, HDACs) used recombinant protein and specific substrates (fluorescence mostly, some colorimetric and radioactive) and inhibitors, followed by a biochemical separation of substrate and product. All assays for the biochemical HTS were initially run in duplicate at a single concentration (10 uM for CYP450 assays and 25 uM for all others). Assay-chemical combinations meeting a pre-defined threshold (e.g., 30% inhibition and other criteria defined below) were then run in singleton concentration-response format with maximum concentration of 20 uM for CYPs and 50 uM for all others. Each assay was run with positive and negative controls, and concurrent controls on every plate. The follow-up (secondary) screen tested active chemical-pairs in concentration series, as well as a few additional assays not tested in the primary screen, some selected negative inactives, and several cases re-run in the concentration series for confirmatory purposes.

SMILES	outcome	AC50
O=C(O)C(F)(F)C(F)(F)C(F)(F)C(F)(F)C(F)(F)C(F)(F)C(F)(F)F	inactive	–
CC[C@H](C)[C@H]1O[C@]2(C=C[C@@H]1C)C[C@@H]1C[C@@H](C/C=C(\C)[C@@H](O[C@H]3C[C@H](OC)[C@@H](O[C@H]4C[C@H](OC)[C@@H](O)[C@H](C)O4)[C@H](C)O3)[C@@H](C)/C=C/C=C3\CO[C@@H]4[C@H](O)C(C)=C[C@@H](C(=O)O1)[C@]34O)O2 (tested in a mixture with another compound)	–	25 µM (active)
COC(=O)c1ccccc1S(=O)(=O)NC(=O)Nc1nc(C)nc(OC)n1	inactive	–
O=C(Nc1ccccc1)Nc1cnns1	inactive	–
O=S(=O)(O)C(F)(F)C(F)(F)C(F)(F)C(F)(F)C(F)(F)C(F)(F)C(F)(F)C(F)(F)F	–	7.53 µM (active) and 43 µM (active)

What follows are compounds tested against human Matrix Metalloproteinase-7 (MMP7), MMP7 (gene 4316) (UniProt P09237) (assay: NVS_ENZ_hMMP7: NovaScreen (NVS) Enzymatic Assay for human Matrix Metalloproteinase-7 (MMP7) (AID 2283183)).
human Matrix Metalloproteinase-7 (MMP7), MMP7 (gene 4316), sequence (P09237 whole entry, looked up): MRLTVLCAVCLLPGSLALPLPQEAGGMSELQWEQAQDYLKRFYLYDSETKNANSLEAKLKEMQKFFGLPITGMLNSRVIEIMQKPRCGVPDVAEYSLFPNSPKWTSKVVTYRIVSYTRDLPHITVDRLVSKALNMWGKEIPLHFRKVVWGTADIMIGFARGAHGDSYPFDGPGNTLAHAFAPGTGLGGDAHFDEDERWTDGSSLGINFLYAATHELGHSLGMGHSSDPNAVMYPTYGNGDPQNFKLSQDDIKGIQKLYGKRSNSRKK
Summary of the method: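 Cell-free fluorescence enzymatic assay read 1 h after compound addition, activity loss analyzed against DMSO. Primary duplicate testing at 25 uM; compounds meeting threshold rerun in singleton concentration-response up to 50 uM.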

SMILES	AC50	outcome
Oc1ccc(Cl)cc1Cc1ccccc1	6.41 µM (active)	–
Oc1cc(Cl)ccc1Oc1ccc(Cl)cc1Cl	13 µM (active)	inactive
N#Cc1c(Cl)c(Cl)c(Cl)c(C#N)c1Cl	–	inactive
O=S(=O)(O)C(F)(F)C(F)(F)C(F)(F)C(F)(F)C(F)(F)C(F)(F)C(F)(F)C(F)(F)F	1.73 µM (active)	–

The compounds below were run against human Matrix Metalloproteinase-2 (MMP2), MMP2 (gene 4313) (UniProt P08253) (assay: NVS_ENZ_hMMP2: NovaScreen (NVS) Enzymatic Assay for human Matrix Metalloproteinase-2 (MMP2) (AID 2283184)).
human Matrix Metalloproteinase-2 (MMP2), MMP2 (gene 4313), sequence (P08253 whole entry, looked up): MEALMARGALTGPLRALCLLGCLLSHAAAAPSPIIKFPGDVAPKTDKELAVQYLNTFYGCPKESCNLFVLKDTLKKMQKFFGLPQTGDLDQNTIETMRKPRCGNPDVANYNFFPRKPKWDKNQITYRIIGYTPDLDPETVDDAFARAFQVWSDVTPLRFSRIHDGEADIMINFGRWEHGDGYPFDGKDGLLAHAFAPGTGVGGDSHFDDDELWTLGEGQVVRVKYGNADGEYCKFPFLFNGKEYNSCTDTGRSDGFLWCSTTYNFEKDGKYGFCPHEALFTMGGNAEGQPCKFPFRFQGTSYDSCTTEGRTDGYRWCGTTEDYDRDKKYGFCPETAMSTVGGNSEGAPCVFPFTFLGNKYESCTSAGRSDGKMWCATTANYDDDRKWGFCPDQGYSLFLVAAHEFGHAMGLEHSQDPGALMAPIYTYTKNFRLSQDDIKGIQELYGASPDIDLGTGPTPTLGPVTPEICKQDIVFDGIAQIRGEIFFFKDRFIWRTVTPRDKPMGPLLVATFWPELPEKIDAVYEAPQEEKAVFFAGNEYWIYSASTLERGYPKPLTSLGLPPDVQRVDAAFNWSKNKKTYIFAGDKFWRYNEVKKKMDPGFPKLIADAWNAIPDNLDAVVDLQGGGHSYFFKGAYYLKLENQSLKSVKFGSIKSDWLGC
Summary of the method: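 Cell-free recombinant MMP2 activity with a fluorescent substrate, read 1 h after dosing. Primary screen in duplicate at 25 uM; actives then run in concentration series; loss of signal fitted versus DMSO.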

SMILES	outcome
CCC(C)(C)C(=O)OC1=C(c2ccc(Cl)cc2Cl)C(=O)OC12CCCCC2	inactive
Oc1cc(Cl)ccc1Oc1ccc(Cl)cc1Cl	inactive
O=S(=O)(O)C(F)(F)C(F)(F)C(F)(F)C(F)(F)C(F)(F)C(F)(F)C(F)(F)C(F)(F)F	inactive

What follows are compounds tested against human Mitogen- and Stress-activated Protein Kinase-1 (Msk1), RPS6KA5 (gene 9252) (UniProt O75582) (assay: NVS_ENZ_hMsk1: NovaScreen (NVS) Enzymatic Assay for human Mitogen- and Stress-activated Protein Kinase-1 (Msk1) (AID 2283187)).
human Mitogen- and Stress-activated Protein Kinase-1 (Msk1), RPS6KA5 (gene 9252), sequence (O75582 whole entry, looked up): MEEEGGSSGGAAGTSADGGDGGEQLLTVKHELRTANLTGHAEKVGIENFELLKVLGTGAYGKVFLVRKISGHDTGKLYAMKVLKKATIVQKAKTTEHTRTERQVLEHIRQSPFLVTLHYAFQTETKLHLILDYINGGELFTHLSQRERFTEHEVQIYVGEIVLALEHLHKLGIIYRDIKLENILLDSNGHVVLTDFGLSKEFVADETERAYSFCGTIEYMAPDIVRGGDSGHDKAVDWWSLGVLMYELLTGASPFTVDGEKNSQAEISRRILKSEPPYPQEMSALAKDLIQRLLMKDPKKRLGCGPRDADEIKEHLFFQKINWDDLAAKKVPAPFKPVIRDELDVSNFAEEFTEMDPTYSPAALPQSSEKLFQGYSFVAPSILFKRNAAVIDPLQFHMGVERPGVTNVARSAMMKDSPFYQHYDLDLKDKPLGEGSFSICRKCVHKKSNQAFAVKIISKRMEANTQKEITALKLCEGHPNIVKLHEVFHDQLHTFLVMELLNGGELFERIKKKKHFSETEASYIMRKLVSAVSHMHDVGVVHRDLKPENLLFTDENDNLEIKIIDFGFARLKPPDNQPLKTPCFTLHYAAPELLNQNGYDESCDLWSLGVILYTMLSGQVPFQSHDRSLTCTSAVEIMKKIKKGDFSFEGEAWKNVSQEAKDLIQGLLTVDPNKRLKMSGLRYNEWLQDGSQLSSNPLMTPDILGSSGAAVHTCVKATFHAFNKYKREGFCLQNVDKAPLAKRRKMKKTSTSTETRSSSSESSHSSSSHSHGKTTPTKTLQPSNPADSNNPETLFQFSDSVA
Summary of the method: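 Recombinant kinase with fluorescent substrate; product separated by electrophoretic mobility shift, read 1 h after dosing. Screened in duplicate at 25 uM; hits (e.g. ≥30% inhibition) tested in concentration–response up to 50 uM. DMSO baseline.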

SMILES	outcome	AC50
COC(=O)c1ccccc1S(=O)(=O)NC(=O)N(C)c1nc(C)nc(OC)n1	inactive	–
O=C(O)C(F)(F)C(F)(F)C(F)(F)C(F)(F)C(F)(F)C(F)(F)C(F)(F)F	inactive	–
O=S(=O)(O)C(F)(F)C(F)(F)C(F)(F)C(F)(F)C(F)(F)C(F)(F)C(F)(F)C(F)(F)F	–	24.1 µM (active)

What follows are compounds tested against human Matrix Metalloproteinase-9 (MMP9), MMP9 (gene 4318) (UniProt P14780) (assay: NVS_ENZ_hMMP9: NovaScreen (NVS) Enzymatic Assay for human Matrix Metalloproteinase-9 (MMP9) (AID 2283190);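 further: cell-free recombinant MMP9 protease activity read by fluorescent substrate signal; active means inhibition seen as loss of fluorescence signal versus DMSO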).
human Matrix Metalloproteinase-9 (MMP9), MMP9 (gene 4318), sequence (P14780 whole entry, looked up): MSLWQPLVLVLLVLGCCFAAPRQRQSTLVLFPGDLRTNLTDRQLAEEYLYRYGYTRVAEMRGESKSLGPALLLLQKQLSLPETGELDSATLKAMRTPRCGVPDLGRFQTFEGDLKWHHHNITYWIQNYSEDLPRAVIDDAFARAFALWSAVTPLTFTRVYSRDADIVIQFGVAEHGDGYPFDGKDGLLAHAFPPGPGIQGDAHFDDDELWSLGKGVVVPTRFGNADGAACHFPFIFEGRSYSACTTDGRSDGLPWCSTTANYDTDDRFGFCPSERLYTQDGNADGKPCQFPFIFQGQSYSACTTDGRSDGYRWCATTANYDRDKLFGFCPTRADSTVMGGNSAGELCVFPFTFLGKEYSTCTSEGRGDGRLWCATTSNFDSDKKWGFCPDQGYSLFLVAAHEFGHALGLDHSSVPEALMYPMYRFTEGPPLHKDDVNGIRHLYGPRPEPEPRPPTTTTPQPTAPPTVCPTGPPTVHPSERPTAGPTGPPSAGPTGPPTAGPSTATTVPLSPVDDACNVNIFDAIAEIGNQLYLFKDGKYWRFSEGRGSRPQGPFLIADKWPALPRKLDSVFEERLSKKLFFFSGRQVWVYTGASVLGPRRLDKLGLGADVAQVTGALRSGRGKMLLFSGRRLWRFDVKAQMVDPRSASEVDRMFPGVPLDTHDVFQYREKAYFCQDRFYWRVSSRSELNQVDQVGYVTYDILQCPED
Summary of the method: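 Cell-free fluorescence-intensity enzyme activity assay using extracted protein, read 1 h after dosing. Loss of signal versus DMSO baseline indicates inhibition; primary screen in duplicate at 25 uM, actives followed up in concentration series.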

SMILES	outcome	AC50
Oc1ccc(Cl)cc1Cc1ccccc1	inactive	–
O=C(O)C(F)(F)C(F)(F)C(F)(F)C(F)(F)C(F)(F)C(F)(F)C(F)(F)F	inactive	–
Oc1cc(Cl)ccc1Oc1ccc(Cl)cc1Cl	inactive	–
CC[C@H](C)[C@H]1O[C@]2(C=C[C@@H]1C)C[C@@H]1C[C@@H](C/C=C(\C)[C@@H](O[C@H]3C[C@H](OC)[C@@H](O[C@H]4C[C@H](OC)[C@@H](O)[C@H](C)O4)[C@H](C)O3)[C@@H](C)/C=C/C=C3\CO[C@@H]4[C@H](O)C(C)=C[C@@H](C(=O)O1)[C@]34O)O2 (tested in a mixture with another compound)	–	5.22 µM (active)
CNC(=O)CSP(=S)(OC)OC	inactive	–
CN1CSC(=S)N(C)C1	inactive	–
O=S(=O)(O)C(F)(F)C(F)(F)C(F)(F)C(F)(F)C(F)(F)C(F)(F)C(F)(F)C(F)(F)F	inactive	–

The compounds below were run against human Phosphodiesterase 4A1 (PDE4A1), PDE4A (gene 5141) (UniProt P27815) (assay: NVS_ENZ_hPDE4A1: NovaScreen (NVS) Enzymatic Assay for human Phosphodiesterase 4A1 (PDE4A1) (AID 2283191)).
human Phosphodiesterase 4A1 (PDE4A1), PDE4A (gene 5141), sequence (P27815 whole entry, looked up): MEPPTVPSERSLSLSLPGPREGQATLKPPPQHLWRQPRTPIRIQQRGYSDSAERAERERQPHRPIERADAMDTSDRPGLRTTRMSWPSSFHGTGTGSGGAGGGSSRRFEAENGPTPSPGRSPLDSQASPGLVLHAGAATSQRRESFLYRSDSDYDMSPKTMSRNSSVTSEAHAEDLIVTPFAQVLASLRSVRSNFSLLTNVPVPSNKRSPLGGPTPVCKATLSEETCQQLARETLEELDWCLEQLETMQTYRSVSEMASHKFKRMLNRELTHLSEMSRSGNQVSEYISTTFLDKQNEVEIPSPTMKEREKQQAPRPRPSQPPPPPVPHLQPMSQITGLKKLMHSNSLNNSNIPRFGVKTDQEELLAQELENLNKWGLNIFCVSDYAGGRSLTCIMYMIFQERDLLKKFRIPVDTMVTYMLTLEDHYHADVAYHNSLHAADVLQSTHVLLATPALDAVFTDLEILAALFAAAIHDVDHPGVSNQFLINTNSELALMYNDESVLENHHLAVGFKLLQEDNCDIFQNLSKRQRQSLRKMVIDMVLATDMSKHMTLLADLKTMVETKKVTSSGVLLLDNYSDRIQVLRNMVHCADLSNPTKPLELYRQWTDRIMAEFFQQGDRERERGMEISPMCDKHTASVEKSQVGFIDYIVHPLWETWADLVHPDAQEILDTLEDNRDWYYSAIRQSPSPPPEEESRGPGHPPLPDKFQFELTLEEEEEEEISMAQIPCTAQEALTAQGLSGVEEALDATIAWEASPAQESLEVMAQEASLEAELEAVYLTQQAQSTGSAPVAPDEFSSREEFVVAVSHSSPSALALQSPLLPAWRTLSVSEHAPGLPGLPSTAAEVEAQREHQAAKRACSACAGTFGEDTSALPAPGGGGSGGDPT
Summary of the method: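 Cell-free recombinant human PDE4A1 with fluorescent substrate; product separated by electrophoretic mobility shift, 1 h. Screened at 25 uM, then up to 50 uM in concentration-response; loss of signal fitted against DMSO.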

SMILES	outcome	AC50
Oc1ccc(Cl)cc1Cc1ccccc1	inactive	–
COC(=O)c1ccccc1S(=O)(=O)NC(=O)N(C)c1nc(C)nc(OC)n1	–	25 µM (active)
CCCN(CCOc1c(Cl)cc(Cl)cc1Cl)C(=O)n1ccnc1	–	7.79 µM (active)
COP(=S)(OC)Oc1ccc([N+](=O)[O-])cc1	inactive	–
COc1nn(CSP(=S)(OC)OC)c(=O)s1	–	9.55 µM (active)
CC(C)(C)C(O)C(Oc1ccc(Cl)cc1)n1cncn1 (centres undefined)	inactive	–
CCOc1nc(NC)nc(NC(=O)NS(=O)(=O)c2ccccc2C(=O)OC)n1	–	14.8 µM (active)
O=S(=O)(O)C(F)(F)C(F)(F)C(F)(F)C(F)(F)C(F)(F)C(F)(F)C(F)(F)C(F)(F)F	–	5.35 µM (active)

These compounds were tested against cAMP-dependent protein kinase catalytic subunit alpha (Homo sapiens) (UniProt P17612) (assay: NVS_ENZ_hPKA: NovaScreen (NVS) Enzymatic Assay for human Protein Kinase A (PKA) (AID 2283192)).
Summary of the method: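 Recombinant human PKA with specific fluorescent substrate, product separated by electrophoretic mobility shift, read 1 h after dosing. Primary screen at 25 uM in duplicate; actives then run in concentration-response up to 50 uM, activity relative to DMSO.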

SMILES	outcome	AC50
COC(=O)c1ccccc1S(=O)(=O)NC(=O)N(C)c1nc(C)nc(OC)n1	inactive	–
O=C(O)C(F)(F)C(F)(F)C(F)(F)C(F)(F)C(F)(F)C(F)(F)C(F)(F)F	inactive	–
O=S(=O)(O)C(F)(F)C(F)(F)C(F)(F)C(F)(F)C(F)(F)C(F)(F)C(F)(F)C(F)(F)F	–	36.3 µM (active) and 47.7 µM (active)

These compounds were tested against human Phosphodiesterase 5 (PDE5), PDE5A (gene 8654) (UniProt O76074) (assay: NVS_ENZ_hPDE5: NovaScreen (NVS) Enzymatic Assay for human Phosphodiesterase 5 (PDE5) (AID 2283194)).
Summary of the method: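 Recombinant human PDE5 with specific substrate, read 1 h after dosing by fluorescence with electrophoretic mobility-shift separation of substrate and product. Initial single-concentration duplicate screen at 25 uM, actives followed in concentration series; loss of activity versus DMSO.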

SMILES	outcome	AC50
Oc1ccc(Cl)cc1Cc1ccccc1	inactive	–
CCCN(CCOc1c(Cl)cc(Cl)cc1Cl)C(=O)n1ccnc1	–	9.58 µM (active)
Oc1cc(Cl)ccc1Oc1ccc(Cl)cc1Cl	inactive	–
N#Cc1c(Cl)c(Cl)c(Cl)c(C#N)c1Cl	–	31.8 µM (active)
CC(C)(C)C(O)C(Oc1ccc(Cl)cc1)n1cncn1 (centres undefined)	inactive	–
O=S(=O)(O)C(F)(F)C(F)(F)C(F)(F)C(F)(F)C(F)(F)C(F)(F)C(F)(F)C(F)(F)F	–	25 µM (active) and 21.9 µM (active)
Cc1[nH]c(=O)n(C(C)(C)C)c(=O)c1Cl	–	9.17 µM (active)

What follows are compounds tested against human Phosphodiesterase 10 (PDE10), PDE10A (gene 10846) (UniProt Q9Y233) (assay: NVS_ENZ_hPDE10: NovaScreen (NVS) Enzymatic Assay for human Phosphodiesterase 10 (PDE10) (AID 2283195)).
human Phosphodiesterase 10 (PDE10), PDE10A (gene 10846), sequence (Q9Y233 whole entry, looked up): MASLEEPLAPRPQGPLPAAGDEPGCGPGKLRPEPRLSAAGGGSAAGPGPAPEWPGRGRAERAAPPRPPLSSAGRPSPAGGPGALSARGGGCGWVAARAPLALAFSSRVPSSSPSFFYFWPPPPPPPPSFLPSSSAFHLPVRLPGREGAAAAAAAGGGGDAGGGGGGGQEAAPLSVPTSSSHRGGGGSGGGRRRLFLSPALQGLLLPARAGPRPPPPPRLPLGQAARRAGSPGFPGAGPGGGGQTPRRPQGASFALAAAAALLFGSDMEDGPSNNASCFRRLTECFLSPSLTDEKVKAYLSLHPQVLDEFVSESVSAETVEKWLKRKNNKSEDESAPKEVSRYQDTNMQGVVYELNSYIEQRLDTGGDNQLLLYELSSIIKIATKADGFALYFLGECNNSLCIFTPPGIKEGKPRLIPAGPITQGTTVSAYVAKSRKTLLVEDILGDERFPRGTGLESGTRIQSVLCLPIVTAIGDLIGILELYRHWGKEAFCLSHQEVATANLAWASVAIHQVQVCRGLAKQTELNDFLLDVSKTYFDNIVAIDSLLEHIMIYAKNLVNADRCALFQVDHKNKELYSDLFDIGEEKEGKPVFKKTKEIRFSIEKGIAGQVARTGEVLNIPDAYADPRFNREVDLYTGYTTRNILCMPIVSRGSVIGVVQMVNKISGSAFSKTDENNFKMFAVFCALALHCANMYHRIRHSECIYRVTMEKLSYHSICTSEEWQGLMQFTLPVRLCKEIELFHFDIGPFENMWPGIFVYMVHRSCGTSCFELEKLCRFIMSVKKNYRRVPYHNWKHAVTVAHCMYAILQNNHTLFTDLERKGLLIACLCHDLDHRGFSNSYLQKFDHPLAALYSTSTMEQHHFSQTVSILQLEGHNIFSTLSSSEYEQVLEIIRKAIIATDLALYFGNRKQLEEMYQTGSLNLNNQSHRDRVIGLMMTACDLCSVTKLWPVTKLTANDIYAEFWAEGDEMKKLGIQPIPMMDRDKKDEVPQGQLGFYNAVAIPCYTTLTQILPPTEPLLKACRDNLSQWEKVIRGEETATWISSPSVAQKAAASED
Summary of the method: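 PDE10A, cell-free; 1 h incubation; fluorescence intensity + electrophoretic mobility shift separating substrate/product; DMSO = baseline; 25 uM duplicate primary, CRC up to 50 uM.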

SMILES	outcome
N#Cc1c(Cl)c(Cl)c(Cl)c(C#N)c1Cl	inactive
CC(C)(C)C(O)C(Oc1ccc(Cl)cc1)n1cncn1 (centres undefined)	inactive
O=S(=O)(O)C(F)(F)C(F)(F)C(F)(F)C(F)(F)C(F)(F)C(F)(F)C(F)(F)C(F)(F)F	inactive
